Holding throughout (experiment): DAPPL (digital affinity profiling via proximity ligation, sequencing); 10 mM Tris-HCl pH 7.5, 50 mM NaCl, 1 mM DTT, 4% glycerol, room temperature, 30 min; GST-TFs on glutathione beads, 16-mer random dsDNA library, 0.1% formaldehyde crosslink after washing; high values mean tight binding
Holding throughout (details): protein: recombinant; tags: N-terminal GST; dsDNA, one strand shown

In assay [1] the target is T1, FLI1 (Homo sapiens, UniProt Q01543 1-452).
T1 sequence: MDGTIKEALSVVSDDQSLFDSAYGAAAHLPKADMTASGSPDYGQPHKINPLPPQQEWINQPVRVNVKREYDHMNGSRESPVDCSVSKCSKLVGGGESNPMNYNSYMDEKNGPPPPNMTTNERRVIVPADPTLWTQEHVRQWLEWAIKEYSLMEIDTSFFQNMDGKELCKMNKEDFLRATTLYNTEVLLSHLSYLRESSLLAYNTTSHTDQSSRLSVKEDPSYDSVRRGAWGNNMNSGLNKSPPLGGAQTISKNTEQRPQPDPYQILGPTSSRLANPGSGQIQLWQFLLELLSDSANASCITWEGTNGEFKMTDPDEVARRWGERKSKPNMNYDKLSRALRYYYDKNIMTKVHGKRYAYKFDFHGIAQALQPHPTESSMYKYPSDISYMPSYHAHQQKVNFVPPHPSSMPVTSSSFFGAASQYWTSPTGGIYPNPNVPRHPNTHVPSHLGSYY
Summed up:
(§1)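 After expression in yeast as GST fusions, human transcription factors were bound to glutathione beads, DNA-barcoded and mixed with a tag-only sample. The pools were incubated with 200 nmole of a 16-mer random double-stranded DNA library in Tris/NaCl/DTT/glycerol buffer (30 min, room temperature), washed and crosslinked with 0.1% formaldehyde. Proximity ligation with BsaI/T4 ligase ran for 1 h at 37 °C, before PCR amplification and sequencing on an Illumina NextSeq500. Binding signal is a hexamer's read frequency for a factor divided by its frequency for the tag-only sample.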

Assay [2] deals with T2, GABPA (Homo sapiens, UniProt Q06546 1-454).
T2 sequence: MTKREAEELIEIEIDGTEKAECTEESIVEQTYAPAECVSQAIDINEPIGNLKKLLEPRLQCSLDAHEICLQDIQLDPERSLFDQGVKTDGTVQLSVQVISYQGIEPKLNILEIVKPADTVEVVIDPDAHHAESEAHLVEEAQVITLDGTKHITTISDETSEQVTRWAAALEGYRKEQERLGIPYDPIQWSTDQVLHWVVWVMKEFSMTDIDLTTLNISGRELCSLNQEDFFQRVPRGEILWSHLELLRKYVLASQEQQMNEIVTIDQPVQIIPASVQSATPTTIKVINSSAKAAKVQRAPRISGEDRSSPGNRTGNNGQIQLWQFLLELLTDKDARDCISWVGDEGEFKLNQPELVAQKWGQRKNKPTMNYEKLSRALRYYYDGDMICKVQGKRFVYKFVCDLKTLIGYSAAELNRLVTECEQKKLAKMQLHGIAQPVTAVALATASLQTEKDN
Summed up: as §1

Assay [3] concerns the target T3, ERG (Homo sapiens, UniProt P11308 1-479).
T3 sequence: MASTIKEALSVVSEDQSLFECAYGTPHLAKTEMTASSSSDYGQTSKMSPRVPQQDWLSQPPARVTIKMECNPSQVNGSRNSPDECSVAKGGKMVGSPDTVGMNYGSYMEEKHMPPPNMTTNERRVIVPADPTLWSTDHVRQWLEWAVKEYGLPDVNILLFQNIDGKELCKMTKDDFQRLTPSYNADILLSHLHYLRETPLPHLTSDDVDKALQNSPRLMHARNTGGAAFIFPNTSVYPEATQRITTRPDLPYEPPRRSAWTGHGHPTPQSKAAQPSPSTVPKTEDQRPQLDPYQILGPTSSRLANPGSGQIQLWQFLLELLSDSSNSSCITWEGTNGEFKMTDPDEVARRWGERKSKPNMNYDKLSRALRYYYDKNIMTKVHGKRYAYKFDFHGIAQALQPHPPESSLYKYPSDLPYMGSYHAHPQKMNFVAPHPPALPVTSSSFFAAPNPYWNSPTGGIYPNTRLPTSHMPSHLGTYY
Summed up:
as §1

In assay [4] the target is ELF1 (Homo sapiens, UniProt P32519 1-619). In outline: as §1
Chain of ELF1 (P32519 whole entry): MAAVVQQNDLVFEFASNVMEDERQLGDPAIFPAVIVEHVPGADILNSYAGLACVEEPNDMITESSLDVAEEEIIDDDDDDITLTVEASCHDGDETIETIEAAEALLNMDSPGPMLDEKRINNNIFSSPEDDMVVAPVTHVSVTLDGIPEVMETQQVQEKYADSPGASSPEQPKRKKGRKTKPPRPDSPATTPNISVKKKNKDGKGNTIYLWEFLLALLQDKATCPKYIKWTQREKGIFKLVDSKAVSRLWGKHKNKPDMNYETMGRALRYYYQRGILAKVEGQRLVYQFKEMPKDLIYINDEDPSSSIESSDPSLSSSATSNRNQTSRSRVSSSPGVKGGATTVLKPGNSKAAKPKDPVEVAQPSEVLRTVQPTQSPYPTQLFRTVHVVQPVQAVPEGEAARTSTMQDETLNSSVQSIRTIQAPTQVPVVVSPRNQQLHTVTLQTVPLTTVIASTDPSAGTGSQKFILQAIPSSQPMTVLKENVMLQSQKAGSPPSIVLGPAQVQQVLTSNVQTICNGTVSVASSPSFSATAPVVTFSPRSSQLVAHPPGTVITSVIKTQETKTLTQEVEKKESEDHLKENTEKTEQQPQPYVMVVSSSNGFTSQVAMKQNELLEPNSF
For assay [5], the target named is T4, EHF (Homo sapiens, UniProt Q9NZC4 1-300).
T4 sequence: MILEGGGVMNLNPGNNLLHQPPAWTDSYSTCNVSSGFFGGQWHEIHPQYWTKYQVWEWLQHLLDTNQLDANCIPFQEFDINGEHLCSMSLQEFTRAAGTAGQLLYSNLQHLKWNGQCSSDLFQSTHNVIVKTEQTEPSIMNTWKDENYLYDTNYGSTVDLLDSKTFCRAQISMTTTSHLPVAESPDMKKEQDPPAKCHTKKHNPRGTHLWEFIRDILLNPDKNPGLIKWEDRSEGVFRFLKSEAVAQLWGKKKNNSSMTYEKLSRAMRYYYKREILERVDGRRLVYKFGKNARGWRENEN
In outline: as §1

Assay [6] addresses SPI1 (Homo sapiens, UniProt P17947 1-270). In outline: as §1
Assay [7] addresses SPIB (Homo sapiens, UniProt Q01892 1-262). In outline: as §1
Assay [8] has as its target T5, ELK3 (Homo sapiens, UniProt P41970 1-407).
T5 sequence: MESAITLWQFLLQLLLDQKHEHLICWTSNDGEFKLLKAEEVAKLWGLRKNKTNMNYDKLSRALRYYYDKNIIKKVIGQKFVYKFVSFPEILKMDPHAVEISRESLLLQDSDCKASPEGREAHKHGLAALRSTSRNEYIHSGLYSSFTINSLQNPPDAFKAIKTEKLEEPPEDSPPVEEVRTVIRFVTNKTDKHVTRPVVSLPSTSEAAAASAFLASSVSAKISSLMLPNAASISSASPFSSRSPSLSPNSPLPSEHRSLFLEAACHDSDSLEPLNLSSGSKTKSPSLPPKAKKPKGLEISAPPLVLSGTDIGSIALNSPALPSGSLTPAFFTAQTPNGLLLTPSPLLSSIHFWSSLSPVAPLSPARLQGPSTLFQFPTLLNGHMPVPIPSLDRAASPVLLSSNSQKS
In outline:
as §1

Assay [9] concerns the target T6, FEV (Homo sapiens, UniProt Q99581 1-238).
T6 sequence: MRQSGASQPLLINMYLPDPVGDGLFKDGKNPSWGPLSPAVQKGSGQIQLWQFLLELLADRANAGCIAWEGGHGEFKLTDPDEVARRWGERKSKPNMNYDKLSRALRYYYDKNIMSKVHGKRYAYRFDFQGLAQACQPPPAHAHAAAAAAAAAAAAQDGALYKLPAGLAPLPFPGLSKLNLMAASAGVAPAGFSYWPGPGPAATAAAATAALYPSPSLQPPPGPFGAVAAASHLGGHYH
Summed up: as §1

Assay [10] addresses ETV5 (Homo sapiens, UniProt P41161 1-510). In outline:
as §1

Assay [11] addresses T7, SPIC (Homo sapiens, UniProt Q8N5J4 1-248).
T7 sequence: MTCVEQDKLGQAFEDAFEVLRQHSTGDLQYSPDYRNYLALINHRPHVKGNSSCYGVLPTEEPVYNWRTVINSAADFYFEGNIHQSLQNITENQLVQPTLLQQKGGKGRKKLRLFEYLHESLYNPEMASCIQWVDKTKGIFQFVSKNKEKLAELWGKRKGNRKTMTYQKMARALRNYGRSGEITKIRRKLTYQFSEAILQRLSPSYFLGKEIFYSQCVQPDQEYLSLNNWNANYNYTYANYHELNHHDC
In outline: as §1

The target in assay [12] is ELF4 (Homo sapiens, UniProt Q99607 1-663). In outline: as §1
Chain of ELF4 (Q99607 whole entry): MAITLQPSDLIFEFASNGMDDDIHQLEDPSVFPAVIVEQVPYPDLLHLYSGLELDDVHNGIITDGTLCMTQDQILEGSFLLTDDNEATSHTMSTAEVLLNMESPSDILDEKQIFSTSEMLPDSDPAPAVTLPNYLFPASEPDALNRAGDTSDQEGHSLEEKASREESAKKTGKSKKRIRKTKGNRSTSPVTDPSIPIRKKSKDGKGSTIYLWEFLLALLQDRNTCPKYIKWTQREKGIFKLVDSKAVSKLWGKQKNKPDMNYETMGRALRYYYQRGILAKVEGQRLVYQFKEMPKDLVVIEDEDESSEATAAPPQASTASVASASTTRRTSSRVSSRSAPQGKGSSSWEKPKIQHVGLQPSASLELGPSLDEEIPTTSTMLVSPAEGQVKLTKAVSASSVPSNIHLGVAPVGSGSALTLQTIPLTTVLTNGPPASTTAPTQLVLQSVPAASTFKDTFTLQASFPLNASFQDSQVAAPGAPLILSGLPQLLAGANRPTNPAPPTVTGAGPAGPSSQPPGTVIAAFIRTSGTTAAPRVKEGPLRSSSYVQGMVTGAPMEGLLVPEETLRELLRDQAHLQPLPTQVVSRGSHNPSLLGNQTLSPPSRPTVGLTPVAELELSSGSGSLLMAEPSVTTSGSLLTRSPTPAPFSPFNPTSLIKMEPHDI
The target in assay [13] is T8, ERF (Homo sapiens, UniProt P50548 1-548).
T8 sequence: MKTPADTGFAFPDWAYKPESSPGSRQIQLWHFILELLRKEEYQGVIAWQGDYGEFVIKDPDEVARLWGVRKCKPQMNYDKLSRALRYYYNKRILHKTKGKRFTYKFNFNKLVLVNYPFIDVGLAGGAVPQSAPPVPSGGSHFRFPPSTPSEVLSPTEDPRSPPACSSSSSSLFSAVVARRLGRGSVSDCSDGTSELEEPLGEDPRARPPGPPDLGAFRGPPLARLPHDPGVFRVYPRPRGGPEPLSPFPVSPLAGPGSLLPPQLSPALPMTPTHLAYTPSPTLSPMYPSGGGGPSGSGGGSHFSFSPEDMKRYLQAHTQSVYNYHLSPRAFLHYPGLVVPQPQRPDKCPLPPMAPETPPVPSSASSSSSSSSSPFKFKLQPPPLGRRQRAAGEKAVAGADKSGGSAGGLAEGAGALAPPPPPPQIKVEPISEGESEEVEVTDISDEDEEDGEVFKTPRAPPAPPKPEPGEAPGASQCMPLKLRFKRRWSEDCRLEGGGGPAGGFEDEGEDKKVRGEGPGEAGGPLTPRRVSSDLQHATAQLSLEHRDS
Summed up: as §1

Assay [14] concerns the target T9, ETV3L (Homo sapiens, UniProt Q6ZN32 1-361).
T9 sequence: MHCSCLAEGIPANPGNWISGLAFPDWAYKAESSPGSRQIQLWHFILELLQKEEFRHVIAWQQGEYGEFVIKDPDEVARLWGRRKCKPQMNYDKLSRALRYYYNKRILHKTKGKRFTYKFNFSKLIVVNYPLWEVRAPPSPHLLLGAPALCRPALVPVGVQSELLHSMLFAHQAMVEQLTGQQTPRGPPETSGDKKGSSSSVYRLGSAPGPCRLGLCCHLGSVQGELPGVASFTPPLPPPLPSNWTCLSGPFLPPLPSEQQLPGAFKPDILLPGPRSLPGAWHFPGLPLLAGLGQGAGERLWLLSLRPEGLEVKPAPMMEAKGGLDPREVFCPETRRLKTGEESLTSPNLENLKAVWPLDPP
In outline:
as §1

The target in assay [15] is T10, ETS2 (Homo sapiens, UniProt P15036 1-469).
T10 sequence: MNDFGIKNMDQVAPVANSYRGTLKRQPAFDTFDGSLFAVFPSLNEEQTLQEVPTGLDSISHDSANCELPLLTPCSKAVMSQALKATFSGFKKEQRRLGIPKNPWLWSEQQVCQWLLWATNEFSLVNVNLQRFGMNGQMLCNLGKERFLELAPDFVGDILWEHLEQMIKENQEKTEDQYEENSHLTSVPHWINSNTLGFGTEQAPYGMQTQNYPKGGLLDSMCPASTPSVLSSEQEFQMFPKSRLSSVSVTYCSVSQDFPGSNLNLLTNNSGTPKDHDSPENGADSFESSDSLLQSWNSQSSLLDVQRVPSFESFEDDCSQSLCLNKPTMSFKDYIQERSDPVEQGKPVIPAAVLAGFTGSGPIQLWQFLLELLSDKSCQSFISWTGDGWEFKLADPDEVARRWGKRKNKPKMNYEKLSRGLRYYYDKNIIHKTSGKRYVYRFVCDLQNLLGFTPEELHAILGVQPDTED
Summed up:
as §1

The target of assay [16] is ETV6 (Homo sapiens, UniProt P41212 1-452). Summed up: as §1
Chain of ETV6 (P41212 whole entry): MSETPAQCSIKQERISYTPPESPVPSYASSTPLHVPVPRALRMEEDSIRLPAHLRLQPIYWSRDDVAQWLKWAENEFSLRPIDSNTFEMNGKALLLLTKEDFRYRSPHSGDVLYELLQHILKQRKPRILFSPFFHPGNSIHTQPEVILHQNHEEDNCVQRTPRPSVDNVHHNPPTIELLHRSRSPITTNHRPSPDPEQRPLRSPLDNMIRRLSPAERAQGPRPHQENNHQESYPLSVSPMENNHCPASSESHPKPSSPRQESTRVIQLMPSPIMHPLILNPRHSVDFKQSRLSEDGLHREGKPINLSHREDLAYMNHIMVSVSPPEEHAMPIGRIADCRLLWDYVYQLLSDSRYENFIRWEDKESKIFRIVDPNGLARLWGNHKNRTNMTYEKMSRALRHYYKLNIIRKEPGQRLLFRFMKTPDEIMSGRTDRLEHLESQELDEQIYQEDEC
For assay [17], the target named is T11, ETV3 (Homo sapiens, UniProt P41162-2 1-143).
T11 sequence: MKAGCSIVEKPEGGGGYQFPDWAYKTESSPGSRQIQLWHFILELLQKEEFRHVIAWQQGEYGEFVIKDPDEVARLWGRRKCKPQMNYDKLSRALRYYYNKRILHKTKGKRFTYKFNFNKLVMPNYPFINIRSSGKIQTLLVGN
In outline:
as §1

Chain of ETV5 (P41161 whole entry): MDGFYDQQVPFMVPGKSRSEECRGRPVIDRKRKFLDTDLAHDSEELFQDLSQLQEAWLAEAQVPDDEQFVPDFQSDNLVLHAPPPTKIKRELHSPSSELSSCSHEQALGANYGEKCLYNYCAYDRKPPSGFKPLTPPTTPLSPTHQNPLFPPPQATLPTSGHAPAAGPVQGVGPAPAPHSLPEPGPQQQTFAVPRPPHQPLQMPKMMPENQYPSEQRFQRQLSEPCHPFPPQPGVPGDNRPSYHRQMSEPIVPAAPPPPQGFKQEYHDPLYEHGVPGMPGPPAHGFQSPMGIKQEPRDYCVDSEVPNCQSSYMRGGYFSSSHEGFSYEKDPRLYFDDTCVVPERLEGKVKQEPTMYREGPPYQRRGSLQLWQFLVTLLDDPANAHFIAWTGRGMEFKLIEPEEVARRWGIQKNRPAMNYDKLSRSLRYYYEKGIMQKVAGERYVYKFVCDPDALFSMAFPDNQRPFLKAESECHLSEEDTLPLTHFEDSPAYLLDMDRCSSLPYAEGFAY
Chain of SPIB (Q01892 whole entry): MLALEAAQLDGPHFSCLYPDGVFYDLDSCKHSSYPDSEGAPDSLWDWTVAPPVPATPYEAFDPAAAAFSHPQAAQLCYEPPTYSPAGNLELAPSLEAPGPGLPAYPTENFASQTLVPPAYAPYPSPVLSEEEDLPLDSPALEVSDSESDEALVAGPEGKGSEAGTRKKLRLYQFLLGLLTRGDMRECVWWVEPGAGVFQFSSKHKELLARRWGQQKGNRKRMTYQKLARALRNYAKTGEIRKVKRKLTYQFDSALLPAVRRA

As to CAGCTA, the binding signal in assay [1] is 1.1 fold enrichment (6-mer frequency, TF over GST control); in assay [2], 1.06 fold enrichment (6-mer frequency, TF over GST control); in assay [3] it was 1.03 fold enrichment (6-mer frequency, TF over GST control); in assay [4], 1.07 fold enrichment (6-mer frequency, TF over GST control); in assay [5], 1.05 fold enrichment (6-mer frequency, TF over GST control); in [6] it was 1.03 fold enrichment (6-mer frequency, TF over GST control). The binding signal in assay [7] was 1.04 fold enrichment (6-mer frequency, TF over GST control); in assay [8] it was 1.02 fold enrichment (6-mer frequency, TF over GST control); in assay [9] it was 1.02 fold enrichment (6-mer frequency, TF over GST control); in [10], 1.01 fold enrichment (6-mer frequency, TF over GST control); in [11] it was 1.07 fold enrichment (6-mer frequency, TF over GST control); in [12], 1.03 fold enrichment (6-mer frequency, TF over GST control). The binding signal was 1.08 fold enrichment (6-mer frequency, TF over GST control) in [13]; 1.05 fold enrichment (6-mer frequency, TF over GST control) in [14]; 1.06 fold enrichment (6-mer frequency, TF over GST control) in assay [15]; 1.01 fold enrichment (6-mer frequency, TF over GST control) in assay [16].

Consider AGCTGT, for which the binding signal in [1] was 1.04 fold enrichment (6-mer frequency, TF over GST control); in assay [2] it was 1.05 fold enrichment (6-mer frequency, TF over GST control); in assay [3] it was 1.01 fold enrichment (6-mer frequency, TF over GST control); in assay [7], 1.06 fold enrichment (6-mer frequency, TF over GST control); in [9], 1.04 fold enrichment (6-mer frequency, TF over GST control); in assay [10] it was 1.02 fold enrichment (6-mer frequency, TF over GST control). The binding signal in assay [11] is 1.15 fold enrichment (6-mer frequency, TF over GST control); in assay [12], 1.02 fold enrichment (6-mer frequency, TF over GST control); in [17], 1.07 fold enrichment (6-mer frequency, TF over GST control).

Values taken from publication PMC7862700, “An all-to-all approach to the identification of sequence-specific readers for epigenetic DNA modifications on cytosine”.
